Experimental data reported in ChEMBL document CHEMBL4513141, “CO-ADD screening of NIH (USA) - Clinical Collection” (2021).
Hit rate of the full screen: of about 23,000 compounds, about 30 (0.1%) showed an effect of 50% or more. The list comes from a sample in which strong results are over-represented; it also holds similar structures and randomly drawn compounds. Measured potencies and affinities stand elsewhere.

What follows are compounds tested on Pseudomonas aeruginosa. Conditions: Concentration 20 uM; ASSAY_TEST Inhibition of Bacterial Growth; detection method Absorption (OD600); MEDIA CAMHB; plate type 384well; NBS; CORNING #3640; time 18 hr.

SMILES	Inhibition [%]
CCOC(=O)OC(C)OC1=C(C(=O)Nc2ccccn2)N(C)S(=O)(=O)c2ccccc21 (stereo unspecified) [AMPIROXICAM]	53.02
C[C@@H]1O[C@@H](OC[C@H]2O[C@@H](Oc3c(-c4ccc(O)c(O)c4)oc4cc(O)cc(O)c4c3=O)[C@H](O)[C@@H](O)[C@@H]2O)[C@H](O)[C@H](O)[C@H]1O [RUTIN]	17.85
CCOC(=O)[C@@H](CCc1ccccc1)N[C@@H](C)C(=O)N1CCC[C@H]1C(=O)O.O=C(O)/C=C\C(=O)O	1.23
CCOC(=O)[C@H](CCc1ccccc1)N[C@@H](C)C(=O)N1[C@H](C(=O)O)C[C@@H]2CCC[C@@H]21	53.62
Cc1cnc(NC(=O)C2=C(O)c3ccccc3S(=O)(=O)N2C)s1 [MELOXICAM]	4.04
CN1C(C(=O)Nc2ccccn2)=C(O)c2ccccc2S1(=O)=O.O	7.03
N[C@@H]1CONC1=O [CYCLOSERINE]	60.23
O=c1c(O[C@@H]2O[C@H](CO)[C@@H](O)[C@H](O)[C@H]2O)c(-c2ccc(O)c(O)c2)oc2cc(O)cc(O)c12 [ISOQUERCETIN]	60.53
Cl.Nc1c2c(nc3ccccc13)CCCC2 [TACRINE HYDROCHLORIDE]	19.73
CCOC(=O)[C@H](CCc1ccccc1)N[C@@H](C)C(=O)N1Cc2ccccc2C[C@H]1C(=O)O.Cl [QUINAPRIL HYDROCHLORIDE]	14.62
O=c1c(O[C@@H]2O[C@H](CO)[C@H](O)[C@H](O)[C@H]2O)c(-c2ccc(O)c(O)c2)oc2cc(O)cc(O)c12 [HYPEROSIDE]	12.67
